From PubChem BioAssay (NCI)
“And” between values parts separate entries of the source, which are not always exact repeats. Equal values may be shown once. Compounds without any hit were thinned out: in the full panel of roughly 83,000, 20% have a hit.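 Compound tested at a single concentration for 48 hours in 96-well plates; a percent growth value below 10 was scored as active.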 Unmarked numbers belong to inactive results. The source made the active and inactive calls.

Experiments:
Experiment in all cases: NCI-60 one-dose screen, 48 h (100 = growth as untreated, 0 = no growth, -100 = all killed)
Details in all cases: 10 µM
[1] = test system: DU-145 prostate
[2] = test system: K-562 leukemia
[3] = test system: MALME-3M melanoma
[4] = test system: MDA-MB-231 breast
[5] = test system: RXF 393 renal
[6] = test system: SF-268 CNS
[7] = test system: SF-295 CNS
[8] = test system: SF-539 CNS
[9] = test system: UACC-257 melanoma
[10] = test system: M14 melanoma

SMILES | growth [1] | growth [2] | growth [3] | growth [4] | growth [5] | growth [6] | growth [7] | growth [8] | growth [9] | growth [10]
CC(=O)Nc1c2sscc-2n(C)c1=O | -100% (active) | -72.9% (active) | -89.7% (active) | -92.4% (active) | -92.5% (active) | -80.4% (active) | -96.5% (active) | -94.9% (active) | -44.5% (active) | -96.7% (active)
COc1cc2c(cc1OC)C13CCN4CC5=CCOC6CC(=O)N2C1C6C5CC43 (centres undefined) | 123% and 116% | 124% and 74.9% | 126% and 103% | 111% and 87.4% | 127% | 103% | 105% and 134% | 96.8% and 80.2% | 104% | 107% and 108%
CC/C(=C/c1ccc(OC)cc1)[N+](=O)[O-] | 31.5% | 5.85% (active) | -36.1% (active) | -18.5% (active) | -79.7% (active) | 38% | 98.1% | -19.6% (active) | 4.44% (active) | 19.9%
COC12C(COC(N)=O)C3=C(C(=O)C(C)=C(N)C3=O)N1CC1C2N1C (centres undefined) | -3.38% (active) | 50.1% | 31.4% | 93.9% | 46% | 45.8% | 17.3% | 19.8% | 16.6% | 28.4%
C[C@]12CC[C@H]3[C@@H](CCC4=CC(=O)CC[C@@H]43)[C@@H]1CC[C@@H]2OC(=O)N(CCCl)N=O | 1.81% (active) | 29.5% | 91.7% | 76.3% | 69.9% | 23.7% | 12.3% | -0.439% (active) | 84.4% | 49%
O=S(=O)(F)c1ccc(Cl)cc1 | 130% | 112% | 123% | 115% | 112% | 97.6% | 114% | 99.7% | 99.1% | 104%
O=[N+]([O-])c1ccc(Br)c([N+](=O)[O-])c1 | 93.4% | 34.6% | 68.6% | 88.9% | 102% | 96.8% | 108% | 98.7% | 74.3% | 79.9%
C#CC1(O)CCC(C(C)(C)C)CC1 (centres undefined) | 114% | 121% | 115% | 119% | 115% | 103% | 97.7% | 102% | 97% | 108%
Oc1c(Cl)cc(Cl)c2ccccc12.[Cu+2] | 106% | 69% | 96.3% | 81.4% | 103% | 109% | – | 108% | 113% | 97.9%
NC(=O)c1cc([N+](=O)[O-])c(Cl)c([N+](=O)[O-])c1 | 65.5% | – | 71.3% | 92.2% | 93.8% | 101% | 115% | 98.1% | 105% | 78.6%
CC(=O)[O][Hg][c]1c(C)c(C)cc(C)c1C | -61% (active) | -10.1% (active) | – | -51.5% (active) | -45.5% (active) | -74.4% (active) | 13.6% | 41.9% | -64.1% (active) | -87% (active)
O=[N+]([O-])/C=C\c1ccc2c(c1)OCO2 | 88.7% | 78.2% | – | 101% | 74.4% | 86.7% | 83.3% | 94.8% | 75% | 76.6%
CCOP(=O)(OCC)/C(C#N)=C/c1ccc(Br)cc1 | 107% | – | 107% | 106% | – | 95.2% | 106% | 95.9% | 93.7% | 98.4%
C[CH2][Hg][S]c1ccccc1C(=O)O | -28.6% (active) | -4.39% (active) | -96.4% (active) | -5.17% (active) | -96.8% (active) | -18.6% (active) | 97.2% | – | -98.5% (active) | -67.1% (active)
CS(=N)(=O)CCC(N)C(=O)O (centres undefined) | 122% | 97.2% | 103% | 109% | – | 119% | 97.1% | 109% | 105% | 108%
NC(=O)c1cc([N+](=O)[O-])c(Cl)c([N+](=O)[O-])c1Cl | – | 8.14% (active) | -51.5% (active) | 1.49% (active) | -89.6% (active) | – | 95.5% | 5% (active) | -29.2% (active) | -21.9% (active)
COc1cc(/C=C/[N+](=O)[O-])cc(OC)c1OC | 9.73% (active) | 5.19% (active) | -30.2% (active) | 34% | – | 28.6% | 69% | -61.3% (active) | -15.8% (active) | -6.32% (active)
Cc1cc(C)c(C[N+](C)(C)C)c(C)c1C | 5.6% (active) | 7.21% (active) | – | -12.6% (active) | – | 2.43% (active) | 2.12% (active) | -7.58% (active) | 16.9% | 10.5%
[Cl][Hg][c]1ccc2ccccc2c1 | -22.1% (active) | -13.1% (active) | – | -69.6% (active) | -97% (active) | -70.4% (active) | 17.3% | -13.7% (active) | -86.7% (active) | -99.1% (active)
CC/C(=C/c1ccc(OC)cc1OC)[N+](=O)[O-] | 39.1% | 3.65% (active) | 8.59% (active) | 18.4% | -59.6% (active) | 41.5% | 101% | -1.55% (active) | 45.8% | 54%
CCCCCCCC[N+]12CN3CN(CN(C3)C1)C2 | 101% | 124% | 98% | – | 105% | 95% | 95.6% | 92.7% | 98.9% | 89.5%
CCOP(=O)(OCC)C(O)c1ccccc1Cl (centres undefined) | 97.7% | 97.7% | 86.8% | 118% | – | 100% | 112% | 91.1% | 106% | 103%
COC12c3c(C)cc(O)c4c(=O)occ(c34)C(=O)C1C13COC(=O)c4c(O)cc(C)c(c41)C(=O)C2C3OC(C)=O (centres undefined) | 113% | 97.8% | 92.7% | 100% | 115% | 100% | – | 95.9% | 106% | –
COC(=O)C1C(O)C(C)C(O)C(C)/C=C\C=C(C)C(=O)Nc2c(C)c(OC(C)=O)c3c(c2O)C(=O)C(C)=C2OCOC(=C23)C(C)=CC(C)(O)C(O)C(C)C1O (centres undefined) | 92.2% | 106% | 97.9% | 88.6% | 98.6% | 92.2% | 103% | 100% | 93.1% | 118%
C[C@@H]1C[C@@H]([C@H](O)CC2CC(=O)NC(=O)C2)C(=O)[C@@H](C)C1 | 4.37% (active) | – | 1.97% (active) | 0.445% (active) | – | 5.71% (active) | 2.62% (active) | -5.66% (active) | -4.83% (active) | -9.1% (active)
O=[N+]([O-])/C=C/c1ccc(Cl)cc1[N+](=O)[O-] | 75.2% | 9.32% (active) | 96.3% | 58.2% | -94.7% (active) | 59.1% | 91.6% | -35.3% (active) | 89.3% | 55.3%
COc1cc2c(c(OC)c1OC)-c1ccc(O)c(=O)cc1[C@@H](NC(C)=O)CC2 | 61.5% | 46.8% | 79.8% | 72.2% | 59.7% | 47.5% | – | 51.5% | 75.7% | 52.7%
